# In PubChem BioAssay (NCATS):
# Values without a mark were called inactive. Inconclusive results are not listed. Where a call stands in place of a potency, no number is given. Activity calls are given as the source filed them. Unless noted, calls follow the shape of the dose curve; as a rule, active = well fitted curve in the direction sought with a large enough effect; inconclusive = small, poorly fitted or top-dose-only effect, or another doubt; inactive = no such curve, though single readings can be large; an effect the other way counts as inactive or inconclusive.
# What was measured:
# MKL-1 = experiment: qHTS assay to identify novel small-molecules to repurpose for Merkel cell carcinoma treatment (AID 1296009); settings: MCC and control cell lines, CellTiter-Glo viability, 72 h; series mostly up to 46 µM; also: nearly all actives have a fitted effect of over 60% in size; also: potency is read from the fitted curve at half-maximal effect
# How it was run: (§1)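 After compound transfer in DMSO, plates were kept 72 hr at 37 degree celsius. Luminescent ATP signal from CellTiter-Glo served as viability measure, normalized against DMSO and no-cell controls.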
# MKL-2 = experiment: as above; settings: MCC and control cell lines, CellTiter-Glo viability, 72 h; series mostly up to 46 µM
# How it was run: as §1
# UISO = experiment: as above; settings: MCC and control cell lines, CellTiter-Glo viability, 72 h; series mostly up to 46 µM
# How it was run: as §1
# Es-2 = experiment: Primary qHTS to identify gynecologic anti-cancer compounds using libraries of approved drugs and bioactive compounds (AID 1345084); settings: Gynecologic cancer cell panel viability, ATPlite luminescence, 48 h; series mostly up to 57.5 µM; also: nearly all actives have a fitted effect of over 55% in size; also: potency is read from the fitted curve at half-maximal effect
# How it was run: (§2)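 Five-concentration response, 48 h; readout is ATP-driven luciferase luminescence.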
# HeLa = experiment: as above; settings: Gynecologic cancer cell panel viability, ATPlite luminescence, 48 h; series mostly up to 57.5 µM
# How it was run: as §2
# Hek293T = experiment: as above; settings: Gynecologic cancer cell panel viability, ATPlite luminescence, 48 h, control line for the selectivity index; series mostly up to 57.5 µM
# How it was run: as §2
# JEG-3 = experiment: as above; settings: Gynecologic cancer cell panel viability, ATPlite luminescence, 48 h; series mostly up to 57.5 µM
# How it was run: as §2
# PA-1 = experiment: as above; settings: Gynecologic cancer cell panel viability, ATPlite luminescence, 48 h; series mostly up to 57.5 µM
# How it was run: as §2
# Tov112D = experiment: as above; settings: Gynecologic cancer cell panel viability, ATPlite luminescence, 48 h; series mostly up to 57.5 µM
# How it was run: as §2
# [1] = qHTS assay to identify inhibitors of the type 1 interferon - major histocompatibility complex class I in skeletal muscle: Counter screen cell viability and HiBit confirmation (AID 1347412); settings: iHSKM muscle cells + IFN-b, HiBiT or CellTiter-Glo, 24 h; Potency: HiBiT; Viability, at 45.9 µM (top of the series); also: nearly all actives have a fitted effect of over 60% in size; also: potency is read from the fitted curve at half-maximal effect
# How it was run: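 CRISPR HLA-B*08:01-HiBit immortalized human myoblasts (C25cl48) stimulated with 4 ng/ml IFN-beta and compounds (12-point 1:3, top 46 uM final) for 24 h at 37 C. Duplicate plates read by HiBit lytic luminescence or CellTiter Glo ATP.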
# WaGa = experiment: qHTS assay to identify novel small-molecules to repurpose for Merkel cell carcinoma treatment (AID 1296009); settings: MCC and control cell lines, CellTiter-Glo viability, 72 h; series mostly up to 46 µM; also: nearly all actives have a fitted effect of over 60% in size; also: potency is read from the fitted curve at half-maximal effect
# How it was run: as §1
# C33A = experiment: Primary qHTS to identify gynecologic anti-cancer compounds using libraries of approved drugs and bioactive compounds (AID 1345084); settings: Gynecologic cancer cell panel viability, ATPlite luminescence, 48 h; series mostly up to 57.5 µM; also: nearly all actives have a fitted effect of over 55% in size; also: potency is read from the fitted curve at half-maximal effect
# How it was run: as §2
# CASKI = experiment: as above; settings: Gynecologic cancer cell panel viability, ATPlite luminescence, 48 h; series mostly up to 57.5 µM
# How it was run: as §2
# SKOV3 = experiment: as above; settings: Gynecologic cancer cell panel viability, ATPlite luminescence, 48 h; series mostly up to 57.5 µM
# How it was run: as §2
# Tov-21-G = experiment: as above; settings: Gynecologic cancer cell panel viability, ATPlite luminescence, 48 h; series mostly up to 57.5 µM
# How it was run: as §2
# NIH3T3 = experiment: qHTS assay to identify novel small-molecules to repurpose for Merkel cell carcinoma treatment (AID 1296009); settings: MCC and control cell lines, CellTiter-Glo viability, 72 h; at 44.8 µM (top of the series) unless noted; also: nearly all actives have a fitted effect of over 60% in size; also: potency is read from the fitted curve at half-maximal effect
# How it was run: as §1
# [2] = biological target: Nuclear receptor subfamily 1 group I member 2 (Rattus norvegicus) (UniProt Q9R1A7); experiment: qHTS assay for small molecule activators of the rat pregnane X receptor (rPXR) signaling pathway (AID 651751; call rule not given here); settings: rPXR reporter cells, luciferase (One-Glo), 24 h
# Chain of Nuclear receptor subfamily 1 group I member 2 (Rattus norvegicus) (Q9R1A7 whole entry, looked up): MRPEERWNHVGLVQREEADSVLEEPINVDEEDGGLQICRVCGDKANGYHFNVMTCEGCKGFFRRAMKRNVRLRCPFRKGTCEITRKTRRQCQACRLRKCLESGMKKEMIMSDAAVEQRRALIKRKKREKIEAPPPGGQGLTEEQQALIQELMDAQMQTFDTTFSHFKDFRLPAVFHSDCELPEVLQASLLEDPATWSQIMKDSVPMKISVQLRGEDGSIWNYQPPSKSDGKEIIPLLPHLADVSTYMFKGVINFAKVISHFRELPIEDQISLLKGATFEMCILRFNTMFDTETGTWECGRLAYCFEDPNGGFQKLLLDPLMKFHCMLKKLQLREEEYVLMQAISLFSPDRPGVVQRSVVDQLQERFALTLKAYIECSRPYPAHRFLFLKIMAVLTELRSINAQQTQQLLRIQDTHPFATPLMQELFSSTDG
# [3] = qHTS assay for small molecule activators of the human pregnane X receptor (PXR) signaling pathway (AID 720659; call rule not given here)
# OV90 = experiment: Primary qHTS to identify gynecologic anti-cancer compounds using libraries of approved drugs and bioactive compounds (AID 1345084); settings: Gynecologic cancer cell panel viability, ATPlite luminescence, 48 h; series mostly up to 57.5 µM; also: nearly all actives have a fitted effect of over 55% in size; also: potency is read from the fitted curve at half-maximal effect
# How it was run: as §2
smiles,measurement,setting,value
c1cc(N[C@@H]2CCNC2)nc(-c2cnc3ccc(-c4cn[nH]c4)cn23)c1,Potency,MKL-1,8.33 µM (active)
same,Potency,MKL-2,7.43 µM (active)
same,Potency,UISO,16.6 µM (active)
same,Potency,Es-2,inactive
same,Potency,HeLa,inactive
same,Potency,Hek293T,inactive
same,Potency,JEG-3,inactive
same,Potency,PA-1,10 µM (active)
same,Potency,Tov112D,14.1 µM (active)
same,Potency,[1],inactive
Cc1ccccc1C(=O)Nc1ccc(C(=O)N2CCCC(O)c3cc(Cl)ccc32)c(C)c1 (stereo not drawn),Potency,MKL-1,inactive
same,Potency,MKL-2,inactive
same,Potency,UISO,inactive
same,Potency,WaGa,inactive
same,Potency,C33A,inactive
same,Potency,CASKI,inactive
same,Potency,Es-2,inactive
same,Potency,HeLa,inactive
same,Potency,Hek293T,inactive
same,Potency,JEG-3,inactive
same,Potency,PA-1,inactive
same,Potency,SKOV3,inactive
same,Potency,Tov-21-G,inactive
same,Potency,Tov112D,inactive
COc1ccc([C@@H]2CNC(=O)C2)cc1OC1CCCC1,Potency,MKL-1,inactive
same,outcome,NIH3T3,inactive
Nc1ccc(C(=O)Nc2cccc(-c3nc(N4CCOCC4)c4oc5ncccc5c4n3)c2)cn1,Potency,MKL-1,inactive
same,Potency,MKL-2,inactive
same,Potency,UISO,inactive
same,Potency,CASKI,14.1 µM (active)
same,Potency,PA-1,3.16 µM (active)
same,Potency,SKOV3,15.8 µM (active)
CN(C)c1ccc(C(=O)NCCCCCCC(=O)NO)cc1,Potency,MKL-1,1.66 µM (active)
same,Potency,MKL-2,0.743 µM (active)
same,Potency,WaGa,0.662 µM (active)
CC(=O)O[C@]1(C(C)=O)CC[C@H]2[C@@H]3C=C(C)C4=CC(=O)CC[C@]4(C)[C@@H]3CC[C@@]21C,Potency,MKL-1,3.32 µM (active)
same,Potency,MKL-2,2.35 µM (active)
same,Potency,WaGa,1.87 µM (active)
Cc1cc(O)c2c(c1)C(=O)c1cccc(O)c1C2=O,Potency,MKL-1,inactive
same,Potency,MKL-2,inactive
same,Potency,UISO,inactive
same,Potency,WaGa,inactive
same,max response,[2],-1.64%
same,outcome,[3],inactive
Cn1cc(-c2ccc3ncc(Cc4ccc5ncccc5c4)n3n2)cn1,Potency,MKL-1,inactive
same,Potency,MKL-2,inactive
same,Potency,UISO,inactive
same,Potency,WaGa,inactive
same,Potency,Hek293T,inactive
same,Potency,OV90,inactive
CC(C=CC=C(C)C=CC1=C(C)CCCC1(C)C)=CC=CC=C(C)C=CC=C(C)C=CC1=C(C)CCCC1(C)C,Potency,MKL-1,inactive
same,Potency,UISO,inactive
CCN(CC)CCCCNc1ncc2c(n1)N(C)C(=O)N(c1c(Cl)c(OC)cc(OC)c1Cl)C2,Potency,MKL-1,inactive
same,Potency,WaGa,inactive
O=C(O)CCCCC(CCSCc1ccccc1)SCc1ccccc1 (stereo not drawn),Potency,MKL-1,inactive
same,Potency,UISO,inactive
same,Potency,WaGa,13.2 µM (active)
CCCCCCCCCCCC(CC1OC(=O)C1CCCCCC)OC(=O)C(CC(C)C)NC=O (stereo not drawn),Potency,MKL-1,inactive
same,Potency,UISO,inactive
same,Potency,WaGa,inactive
CN[C@@H]1C[C@H]2O[C@@](C)([C@H]1OC)n1c3ccccc3c3c4c(c5c6ccccc6n2c5c31)C(=O)N[C@H]4O,Potency,MKL-1,5.26 µM (active)
same,Potency,UISO,1.87 µM (active)
same,Potency,WaGa,1.32 µM (active)
C=CC(=O)Nc1ccc2ncnc(Nc3ccc(OCc4cccc(F)c4)c(Cl)c3)c2c1,Potency,MKL-1,0.118 µM (active)
same,Potency,WaGa,0.0332 µM (active)
same,Potency,CASKI,14.1 µM (active)
same,Potency,Es-2,inactive
same,Potency,HeLa,inactive
same,Potency,JEG-3,inactive
same,Potency,OV90,inactive
same,Potency,PA-1,inactive
same,Potency,SKOV3,inactive
same,Potency,Tov-21-G,10 µM (active)
COc1cc2ncnc(Nc3cccc(Br)c3)c2cc1OC,Potency,MKL-1,inactive
same,Potency,WaGa,inactive
Cc1cnc(Nc2ccc(CN3CCOCC3)cc2)nc1Nc1cccc(S(=O)(=O)NC(C)(C)C)c1,Potency,MKL-1,11.8 µM (active)
same,Potency,WaGa,10.5 µM (active)
same,Potency,CASKI,8.91 µM (active)
same,Potency,HeLa,1 µM (active)
same,Potency,JEG-3,17.8 µM (active)
same,Potency,OV90,22.4 µM (active)
same,Potency,PA-1,1.58 µM (active)
same,Potency,SKOV3,7.08 µM (active)
same,Potency,Tov-21-G,2.24 µM (active)
same,Potency,Tov112D,5.01 µM (active)
same,Potency,[1],8.83 µM (active)
COc1cc2c(Nc3ccc(Cl)c(Cl)c3F)ncnc2cc1OCC1C[C@@H]2CN(C)C[C@H]2C1,Potency,MKL-1,7.43 µM (active)
same,Potency,UISO,4.18 µM (active)
same,Potency,WaGa,18.7 µM (active)
COc1cccc2c1C(=O)c1c(O)c3c(c(O)c1C2=O)C[C@@](O)(C(=O)CO)C[C@@H]3O[C@H]1C[C@H](N)[C@@H](O)[C@H](C)O1,Potency,MKL-1,0.166 µM (active)
same,Potency,WaGa,0.0935 µM (active)
COc1cc(C(=O)NC2CCN(C)CC2)ccc1Nc1ncc2c(n1)N(C1CCCC1)CCC(=O)N2C(C)C,Potency,MKL-1,2.35 µM (active)
same,Potency,WaGa,1.87 µM (active)
COC(=O)[C@@H]1[C@H]2C[C@@H]3c4[nH]c5ccccc5c4CCN3C[C@@H]2CC[C@@H]1O,Potency,MKL-1,inactive
same,Potency,UISO,inactive
same,Potency,WaGa,inactive
O=C(Nc1cc2cc[nH]c2cn1)c1ccccc1,Potency,MKL-1,14.8 µM (active)
same,Potency,C33A,1.41 µM (active)
same,Potency,CASKI,1.78 µM (active)
same,Potency,Es-2,1.58 µM (active)
same,Potency,HeLa,1.41 µM (active)
same,Potency,Hek293T,2.24 µM (active)
same,Potency,JEG-3,1.12 µM (active)
same,Potency,OV90,0.891 µM (active)
same,Potency,PA-1,0.891 µM (active)
same,Potency,SKOV3,2 µM (active)
same,Potency,Tov-21-G,1.26 µM (active)
same,Potency,Tov112D,2 µM (active)
CCn1c(=O)c2c(nc(C=Cc3ccc(OC)c(OC)c3)n2C)n(CC)c1=O,Potency,MKL-1,inactive
same,outcome,NIH3T3,inactive
same,Potency,UISO,inactive
same,Potency,WaGa,inactive
same,Potency,C33A,inactive
same,Potency,CASKI,inactive
same,Potency,Es-2,inactive
same,Potency,HeLa,inactive
same,Potency,Hek293T,inactive
same,Potency,JEG-3,inactive
same,Potency,OV90,inactive
same,Potency,PA-1,inactive
same,Potency,SKOV3,inactive
same,Potency,Tov-21-G,inactive
same,Potency,Tov112D,inactive
CC(=O)OC[C@@H]1O[C@@H](n2ccc(=O)[nH]c2=O)[C@H](OC(C)=O)[C@H]1OC(C)=O,Potency,MKL-1,inactive
same,Potency,UISO,inactive
same,Potency,WaGa,inactive
COC[C@H](NC(=O)c1cnc(C)s1)C(=O)N[C@@H](COC)C(=O)N[C@@H](Cc1ccccc1)C(=O)[C@@]1(C)CO1,Potency,MKL-1,0.418 µM (active)
same,Potency,UISO,0.235 µM (active)
same,Potency,WaGa,0.118 µM (active)
same,Potency,[1],0.198 µM (active)
CN1C(C(=O)Nc2ccccn2)=C(O)c2sc(Cl)cc2S1(=O)=O,Potency,MKL-1,inactive
same,Potency,UISO,inactive
same,Potency,WaGa,inactive
